Legend:
Test in all cases: DAPPL (digital affinity profiling via proximity ligation, sequencing); 10 mM Tris-HCl pH 7.5, 50 mM NaCl, 1 mM DTT, 4% glycerol, room temperature, 30 min; GST-TFs on glutathione beads, 16-mer random dsDNA library, 0.1% formaldehyde crosslink after washing; high values mean tight binding
Details in all cases: protein: recombinant; tags: N-terminal GST; dsDNA, one strand shown
FLI1 = target: T1, FLI1 (Homo sapiens, UniProt Q01543 1-452)
T1 sequence: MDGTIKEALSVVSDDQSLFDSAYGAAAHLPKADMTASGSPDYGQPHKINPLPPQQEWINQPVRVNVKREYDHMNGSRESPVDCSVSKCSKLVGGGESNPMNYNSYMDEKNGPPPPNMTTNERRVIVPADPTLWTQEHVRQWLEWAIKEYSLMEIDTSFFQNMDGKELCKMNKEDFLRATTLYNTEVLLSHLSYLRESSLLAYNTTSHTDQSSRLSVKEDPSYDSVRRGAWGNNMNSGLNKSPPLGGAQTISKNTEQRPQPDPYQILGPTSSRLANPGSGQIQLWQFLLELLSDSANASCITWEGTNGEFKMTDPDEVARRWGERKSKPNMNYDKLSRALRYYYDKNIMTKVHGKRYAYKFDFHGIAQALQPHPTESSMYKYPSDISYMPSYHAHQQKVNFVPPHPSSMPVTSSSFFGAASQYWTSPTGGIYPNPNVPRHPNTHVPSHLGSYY
Procedure, shortened: (§1)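 Binding signal is each hexamer's read frequency for a factor divided by its frequency in the tag-only sample. The factors were GST-fused human transcription factors from yeast, captured on glutathione beads, DNA-barcoded and pooled with that sample. Pools were incubated with 200 nmole of a random double-stranded 16-mer DNA library in Tris/NaCl/DTT/glycerol buffer at room temperature for 30 min, then washed, crosslinked with 0.1% formaldehyde, proximity-ligated with BsaI/T4 ligase (1 h, 37 °C), PCR-amplified and sequenced on an Illumina NextSeq500.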

ELK1 = target: T2, ELK1 (Homo sapiens, UniProt P19419 1-428)
T2 sequence: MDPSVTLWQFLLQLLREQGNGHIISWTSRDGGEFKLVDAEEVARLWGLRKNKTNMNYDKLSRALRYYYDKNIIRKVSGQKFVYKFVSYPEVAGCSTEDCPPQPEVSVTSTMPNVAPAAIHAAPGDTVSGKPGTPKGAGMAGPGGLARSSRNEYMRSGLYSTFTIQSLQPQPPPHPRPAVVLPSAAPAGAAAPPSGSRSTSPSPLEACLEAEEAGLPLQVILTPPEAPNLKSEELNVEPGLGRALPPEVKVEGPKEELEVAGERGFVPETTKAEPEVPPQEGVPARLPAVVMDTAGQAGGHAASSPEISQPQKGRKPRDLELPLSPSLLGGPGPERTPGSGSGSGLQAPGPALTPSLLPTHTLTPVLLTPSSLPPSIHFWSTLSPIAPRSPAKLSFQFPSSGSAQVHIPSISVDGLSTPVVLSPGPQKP
Procedure, shortened: as §1

GABPA = target: T3, GABPA (Homo sapiens, UniProt Q06546 1-454)
T3 sequence: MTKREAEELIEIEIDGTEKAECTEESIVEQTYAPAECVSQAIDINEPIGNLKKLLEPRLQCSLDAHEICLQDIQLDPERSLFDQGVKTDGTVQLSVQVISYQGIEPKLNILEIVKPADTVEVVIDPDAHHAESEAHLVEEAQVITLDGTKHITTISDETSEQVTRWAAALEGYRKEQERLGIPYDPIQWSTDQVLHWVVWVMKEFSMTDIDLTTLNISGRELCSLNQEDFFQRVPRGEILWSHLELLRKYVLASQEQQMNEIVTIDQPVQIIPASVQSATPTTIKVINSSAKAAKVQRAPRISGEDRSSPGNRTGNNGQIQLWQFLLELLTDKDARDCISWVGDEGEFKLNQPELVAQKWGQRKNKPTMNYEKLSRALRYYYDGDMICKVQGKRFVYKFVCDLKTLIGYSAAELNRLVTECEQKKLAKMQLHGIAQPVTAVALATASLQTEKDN
Procedure, shortened: as §1

ERG = target: T4, ERG (Homo sapiens, UniProt P11308 1-479)
T4 sequence: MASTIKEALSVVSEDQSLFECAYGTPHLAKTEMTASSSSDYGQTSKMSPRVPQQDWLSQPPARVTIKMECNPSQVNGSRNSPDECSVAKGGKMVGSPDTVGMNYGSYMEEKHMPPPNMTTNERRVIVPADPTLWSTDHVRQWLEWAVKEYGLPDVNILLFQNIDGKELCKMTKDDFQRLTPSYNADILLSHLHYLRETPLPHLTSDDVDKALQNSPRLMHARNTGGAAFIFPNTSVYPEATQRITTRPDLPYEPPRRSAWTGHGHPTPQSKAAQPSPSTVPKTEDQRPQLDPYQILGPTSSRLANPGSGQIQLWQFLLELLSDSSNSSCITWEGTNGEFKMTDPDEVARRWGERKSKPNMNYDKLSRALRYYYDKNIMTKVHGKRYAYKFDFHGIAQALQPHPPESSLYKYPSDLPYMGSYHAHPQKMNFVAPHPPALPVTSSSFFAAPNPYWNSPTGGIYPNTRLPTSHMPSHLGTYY
Procedure, shortened: as §1

ELF1 = ELF1 (Homo sapiens, UniProt P32519 1-619)
ELF1, sequence (P32519 whole entry): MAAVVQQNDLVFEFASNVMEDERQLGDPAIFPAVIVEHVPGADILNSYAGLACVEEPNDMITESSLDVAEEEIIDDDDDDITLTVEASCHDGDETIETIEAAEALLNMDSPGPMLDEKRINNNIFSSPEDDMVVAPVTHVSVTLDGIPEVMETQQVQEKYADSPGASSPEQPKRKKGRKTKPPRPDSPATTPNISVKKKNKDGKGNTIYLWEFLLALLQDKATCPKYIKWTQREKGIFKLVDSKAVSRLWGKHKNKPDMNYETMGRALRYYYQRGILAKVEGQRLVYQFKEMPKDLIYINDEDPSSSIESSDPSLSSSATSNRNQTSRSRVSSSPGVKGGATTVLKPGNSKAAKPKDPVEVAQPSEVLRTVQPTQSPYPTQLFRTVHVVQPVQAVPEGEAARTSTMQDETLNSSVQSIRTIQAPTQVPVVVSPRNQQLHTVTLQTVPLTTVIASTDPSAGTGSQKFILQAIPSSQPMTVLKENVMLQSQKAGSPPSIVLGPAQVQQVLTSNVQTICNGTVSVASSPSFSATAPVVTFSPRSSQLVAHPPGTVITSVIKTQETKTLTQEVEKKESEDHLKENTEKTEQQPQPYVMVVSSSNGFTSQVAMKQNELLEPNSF
Procedure, shortened: as §1

EHF = target: T5, EHF (Homo sapiens, UniProt Q9NZC4 1-300)
T5 sequence: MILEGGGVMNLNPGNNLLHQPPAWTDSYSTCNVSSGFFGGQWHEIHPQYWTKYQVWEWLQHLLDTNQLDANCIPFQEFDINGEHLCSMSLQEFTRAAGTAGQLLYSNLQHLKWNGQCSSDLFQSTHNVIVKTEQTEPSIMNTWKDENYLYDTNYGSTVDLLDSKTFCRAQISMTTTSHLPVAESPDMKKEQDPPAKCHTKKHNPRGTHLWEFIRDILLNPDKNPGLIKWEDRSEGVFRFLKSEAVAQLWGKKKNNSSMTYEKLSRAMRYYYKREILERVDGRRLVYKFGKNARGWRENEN
Procedure, shortened: as §1

SPI1 = SPI1 (Homo sapiens, UniProt P17947 1-270)
Procedure, shortened: as §1

SPIB = SPIB (Homo sapiens, UniProt Q01892 1-262)
SPIB, sequence (Q01892 whole entry): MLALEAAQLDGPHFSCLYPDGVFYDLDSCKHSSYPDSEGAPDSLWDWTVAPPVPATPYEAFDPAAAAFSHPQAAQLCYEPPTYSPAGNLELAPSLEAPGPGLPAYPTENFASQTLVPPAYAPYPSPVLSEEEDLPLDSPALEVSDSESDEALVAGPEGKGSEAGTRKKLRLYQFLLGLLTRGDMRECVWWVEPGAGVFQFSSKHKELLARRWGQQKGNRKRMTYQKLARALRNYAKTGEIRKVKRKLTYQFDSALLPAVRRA
Procedure, shortened: as §1

ELK3 = target: T6, ELK3 (Homo sapiens, UniProt P41970 1-407)
T6 sequence: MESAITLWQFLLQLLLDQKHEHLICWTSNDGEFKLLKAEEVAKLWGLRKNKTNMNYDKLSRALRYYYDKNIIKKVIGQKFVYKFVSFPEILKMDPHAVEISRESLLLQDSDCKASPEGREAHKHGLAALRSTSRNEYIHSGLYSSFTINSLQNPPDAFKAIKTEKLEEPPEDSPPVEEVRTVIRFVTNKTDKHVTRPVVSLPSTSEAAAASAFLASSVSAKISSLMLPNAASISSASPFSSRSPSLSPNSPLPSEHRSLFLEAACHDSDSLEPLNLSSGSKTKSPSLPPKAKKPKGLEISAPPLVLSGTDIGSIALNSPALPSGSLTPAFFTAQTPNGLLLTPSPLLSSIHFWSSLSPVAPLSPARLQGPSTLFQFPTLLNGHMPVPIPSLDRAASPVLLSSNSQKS
Procedure, shortened: as §1

| Sequence | binding signal (FLI1) | binding signal (ELK1) | binding signal (GABPA) | binding signal (ERG) | binding signal (ELF1) | binding signal (EHF) | binding signal (SPI1) | binding signal (SPIB) | binding signal (ELK3) |
| --- | --- | --- | --- | --- | --- | --- | --- | --- | --- |
| TTACTA | 1.34 fold enrichment (6-mer frequency, TF over GST control) | 1.31 fold enrichment (6-mer frequency, TF over GST control) | 1.36 fold enrichment (6-mer frequency, TF over GST control) | 1.33 fold enrichment (6-mer frequency, TF over GST control) | 1.28 fold enrichment (6-mer frequency, TF over GST control) | 1.23 fold enrichment (6-mer frequency, TF over GST control) | 1.27 fold enrichment (6-mer frequency, TF over GST control) | 1.36 fold enrichment (6-mer frequency, TF over GST control) | 1.31 fold enrichment (6-mer frequency, TF over GST control) |
| CTCGAG | 1.23 fold enrichment (6-mer frequency, TF over GST control) | 1.34 fold enrichment (6-mer frequency, TF over GST control) | 1.35 fold enrichment (6-mer frequency, TF over GST control) | 1.31 fold enrichment (6-mer frequency, TF over GST control) | 1.28 fold enrichment (6-mer frequency, TF over GST control) | 1.21 fold enrichment (6-mer frequency, TF over GST control) | 1.35 fold enrichment (6-mer frequency, TF over GST control) | 1.31 fold enrichment (6-mer frequency, TF over GST control) | 1.18 fold enrichment (6-mer frequency, TF over GST control) |
| TATATC | 1.6 fold enrichment (6-mer frequency, TF over GST control) | 1.62 fold enrichment (6-mer frequency, TF over GST control) | 1.55 fold enrichment (6-mer frequency, TF over GST control) | 1.48 fold enrichment (6-mer frequency, TF over GST control) | 1.58 fold enrichment (6-mer frequency, TF over GST control) | 1.59 fold enrichment (6-mer frequency, TF over GST control) | 1.54 fold enrichment (6-mer frequency, TF over GST control) | 1.67 fold enrichment (6-mer frequency, TF over GST control) | 1.42 fold enrichment (6-mer frequency, TF over GST control) |
| CTTGTA | 1.5 fold enrichment (6-mer frequency, TF over GST control) | 1.36 fold enrichment (6-mer frequency, TF over GST control) | 1.37 fold enrichment (6-mer frequency, TF over GST control) | 1.33 fold enrichment (6-mer frequency, TF over GST control) | 1.41 fold enrichment (6-mer frequency, TF over GST control) | 1.42 fold enrichment (6-mer frequency, TF over GST control) | 1.39 fold enrichment (6-mer frequency, TF over GST control) | 1.44 fold enrichment (6-mer frequency, TF over GST control) | 1.25 fold enrichment (6-mer frequency, TF over GST control) |
| ACTCGT | 1.19 fold enrichment (6-mer frequency, TF over GST control) | 1.37 fold enrichment (6-mer frequency, TF over GST control) | 1.26 fold enrichment (6-mer frequency, TF over GST control) | 1.19 fold enrichment (6-mer frequency, TF over GST control) | 1.25 fold enrichment (6-mer frequency, TF over GST control) | 1.26 fold enrichment (6-mer frequency, TF over GST control) | 1.17 fold enrichment (6-mer frequency, TF over GST control) | 1.26 fold enrichment (6-mer frequency, TF over GST control) | 1.19 fold enrichment (6-mer frequency, TF over GST control) |
| TCTATC | 1.25 fold enrichment (6-mer frequency, TF over GST control) | 1.27 fold enrichment (6-mer frequency, TF over GST control) | 1.21 fold enrichment (6-mer frequency, TF over GST control) | 1.21 fold enrichment (6-mer frequency, TF over GST control) | 1.25 fold enrichment (6-mer frequency, TF over GST control) | 1.19 fold enrichment (6-mer frequency, TF over GST control) | 1.22 fold enrichment (6-mer frequency, TF over GST control) | 1.17 fold enrichment (6-mer frequency, TF over GST control) | 1.37 fold enrichment (6-mer frequency, TF over GST control) |
| CCTTGA | 1.26 fold enrichment (6-mer frequency, TF over GST control) | 1.26 fold enrichment (6-mer frequency, TF over GST control) | 1.24 fold enrichment (6-mer frequency, TF over GST control) | 1.27 fold enrichment (6-mer frequency, TF over GST control) | 1.25 fold enrichment (6-mer frequency, TF over GST control) | 1.23 fold enrichment (6-mer frequency, TF over GST control) | 1.17 fold enrichment (6-mer frequency, TF over GST control) | 1.24 fold enrichment (6-mer frequency, TF over GST control) | 1.4 fold enrichment (6-mer frequency, TF over GST control) |
